Experimental findings from PubChem BioAssay are described below.

Each structure is given as a SMILES string. Where “and” joins values, the source holds several entries; their conditions need not be identical. Equal values may be shown once. Where a structure was tested more than once in an assay, its records may differ in their call. Calls of active or inactive are those of the source.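 How the source made its calls, unless noted: active means compounds whose cell count with miR-34 switched on is under 0.7 times the count with it off; inactive means the rest.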

A short description of assay [1]: signal quenchers or enhancers, Cy5 substrate/SSB – biochemical, NIH Clinical Collection, E. coli SSB, artefact control for HCV NS3 helicase inhibitor project (AID 743268; call rule not given here). Particulars: Cy5-oligo bound E. coli SSB, fluorescence interference.
Assay [2] concerns Hepatitis C virus NS3 helicase. The assay is described as follows: blockers of NS3h binding to DNA – biochemical, fluorescence polarization, NIH Clinical Collection, primary screen (AID 743270; call rule not given here). To be noted: NS3 helicase binding to Cy5-dT15 DNA, stronger effect = higher value, concentration not given here. Background: Fluorescence polarisation rises when a labelled molecule tumbles more slowly, as on binding a larger partner.

Assay [3] addresses Single-stranded DNA-binding protein (Escherichia coli (strain K12)) (UniProt P0AGE0). In words: SSB-ssDNA binding inhibitors – biochemical, fluorescence polarization, NIH Clinical Collection, counter-screen for HCV NS3 helicase inhibitor project (AID 743271; in the data active means inhibition above about 28%). To be noted: E. coli SSB-DNA binding, stronger effect = higher value, concentration not given here.
A short description of assay [4]: compounds distorting NS3 helicase fluorescence signal – biochemical, NIH Clinical Collection, artefact control for HCV NS3 helicase inhibitor project (AID 743272; call rule not given here;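 further: HCV NS3 helicase with a Cy5 labelled single stranded DNA probe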). Particulars: fluorescence interference counterscreen, HCV NS3 helicase assay; stronger effect = lower value. (In general: The purpose of a counterscreen is to sort out artefacts and off-target activity.)
Assay [5] is described as follows: Wnt pathway potentiators raising nuclear beta-catenin – imaging, WNT3A-conditioned medium, mouse C2C12, NPC library, primary screen (AID 1117326; in the data active means nuclear beta-catenin stimulation mostly above about 4.2%, no sharp cut-off; inactive means mostly below about 10%). Particulars: stronger effect = higher value.
Assay [6] in a line: stimulators of insulin release from INS-1E, primary screen, cell-based, 5 mM glucose, NPC library (AID 1117329;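 active means compound raises insulin release from rat beta cells at 5 mM glucose, no numeric limit stated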). Particulars: rat INS-1E insulin secretion, at 10 µM, stronger effect = higher value.
Assay [7] in a line: growth inhibition of GSK3B-pretreated HCT116 cells – cell-based, CellTiter-Glo, 0.2 to 20 µM (AID 1117336;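 active means compounds lowering colon cancer cell viability after pretreatment blocking the GSK3B kinase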). To be noted: HCT116 viability after GSK3B inhibitor, at 20 µM, stronger effect = higher value. A general note: ATP-based viability assays read luminescence as a measure of living cells.
Assay [8] can be described thus: inhibition of endothelial tube formation, primary screen, imaging, VEGF stimulated, CD31 staining, tube area, NPC library (AID 1117340;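 active means compound that reduces growth-factor-driven endothelial tube area in a mixed cell culture, no cutoff stated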). To be noted: VEGF-stimulated ADSC/ECFC co-culture, at 10 µM, stronger effect = higher value.
Assay [9] can be described thus: GLP1 release stimulators, primary, NCI-H716, NPC library (AID 1117341;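 active means compound raises GLP1 secretion from the human gut endocrine cells, with no numeric limit stated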). To be noted: NCI-H716 cells, at 10 µM, stronger effect = higher value.
Assay [10] in a line: HCT116 colon cancer cell growth inhibition, primary screen, CellTiter-Glo luminescence, NPC library (AID 1117342;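 active means compounds that lower survival of HCT116 colon cancer cells in the luminescence readout, no numeric limit stated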). To be noted: at 20 µM (top of the series).
Assay [11] in a line: reduced SW480 viability measured with CellTiter-Glo, NPC library, primary (AID 1117343;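 active means compounds that lower viability of the colon cancer cells in the luminescence readout, with no numeric limit stated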). Particulars: CellTiter-Glo luminescence; at 20 µM (top of the series).
The nature of assay [12]: NPC library primary testing for decreased DLD-1 cell viability via CellTiter-Glo (AID 1117346;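 active means compounds that lower survival of DLD-1 colon cancer cells in the luminescence readout, no cutoff given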). Particulars: DLD-1 viability, CellTiter-Glo luminescence; at 20 µM (top of the series).
Assay [13] addresses 6-phosphogluconate dehydrogenase, decarboxylating (Homo sapiens) (UniProt P52209). In words: inhibition of human phosphogluconate dehydrogenase – biochemical, recombinant enzyme, NADPH absorbance, primary screen (AID 1159550;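 active means at least 20% inhibition of 6-phosphogluconate dehydrogenase activity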). Particulars: recombinant 6PGD, NADPH absorbance 341 nm; at 10 µM; stronger effect = higher value.
Assay [14] in a line: viability loss with induced miR-34 in A549 – imaging, A549 dox-inducible miR-34, nuclei and caspase counts, primary screen (AID 1347080). Particulars: A549 miR-34 inducible, Hoechst nuclei count, 48 h.
Assay [15] can be described thus: MELAS cybrid and Rieske KO viability enhancers – cell-based, MELAS cybrids, Rieske KO mouse fibroblasts, CellTiter-Glo, primary screen (AID 1508586;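 active means mean z-score across replicates of 1.96 or higher in either the MELAS or the Rieske mutant cell line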;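 further: z relative to plate mean and SD of compound and empty wells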). Particulars: low glucose.
Assay [16] addresses NAD(+) hydrolase SARM1 (Homo sapiens) (UniProt Q6SZW1). The assay is described as follows: blocking NAD cleavage by SARM1 SAM-TIR – cell lysate, NAD-Glo luminescence (AID 1508614;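 active means compound whose remaining NAD level is above about 45 nM, limit read from the data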). Particulars: SAM-TIR HEK293T lysate NADase, at 1 µM, stronger effect = higher value.
Assay [17] concerns the target Mitogen-activated protein kinase 7 (Homo sapiens) (UniProt Q13164). The assay is described as follows: Gal4-ERK5 driven luciferase induction – cell-based, HTS, primary screen (AID 1508626;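 active means luciferase signal above three times the same-plate solvent-only control wells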;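 further: luciferase driven by Gal4-ERK5 fusion binding five Gal4 sites before minimal TATA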). Particulars: HeLa Gal4-ERK5 transactivation, 18 h, at 5 µM, stronger effect = higher value.
Assay [18] relates to F380Y. The assay is described as follows: BK channel mutant inhibitors and activators – cell-based, U2OS BacMam, thallium flux, beta subunits, selectivity assay, profiling panel (AID 1259406;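 active means thallium flux through the channel raised or lowered by more than 3 SD from vehicle-only wells, actives on both sides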;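 further: initial slope of Thallos dye fluorescence rise after thallium is added; log ratio against the mean of 0.3% DMSO vehicle wells on the same plate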). To be noted: U2OS BacMam BK variants, at 30 µM.
Assay [19] in a line: P. berghei load reduction in hepatocytes – cell-based, HepG2, luciferase luminescence, HepG2 viability, primary screen (AID 624349; in the data active means parasite load remaining mostly below about 12%, no sharp cut-off; inactive means mostly above about 10%;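 further: 100% = mean of DMSO negative control wells on the same plate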). To be noted: P. berghei liver stage in HepG2, luciferase luminescence, concentration not given here; parasite load remaining: stronger effect = lower value; viability: measured here: HepG2 viability without parasites.
A short description of assay [20]: EMT-state selective cytotoxicity in co-culture – imaging, PC-3E GFP, TEM4-18 mCherry, primary screen (AID 1345086;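 active means compounds killing one labelled cell type while sparing the other, by normalised counts and ratio limits, not self-fluorescent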;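 on all read-outs here: cells exposed to compound for 72 h before imaging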;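 on red/green cell ratio (normalised): normalised mesenchymal count divided by normalised epithelial count so high means epithelial killing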). Particulars: PC-3E GFP / TEM4-18 mCherry co-culture, imaging cell counts, at 1 µM; for red/green cell ratio (normalised): actives lie on both sides, counts scaled to control wells, 1 = unselective.
Where [21] appears, read: stronger effect = lower value, cell number ratio, induced over uninduced.
The mark [22] stands for this setting: measured here: relative caspase fold change +Dox/-Dox.
Where [23] appears, read: measured here: total cells with miR-34 induction, stronger effect = lower value.
The mark [24] stands for this setting: measured here: total cells without miR-34 induction.
The mark [25] stands for this setting: MELAS cybrid survival, CellTiter-Glo 48 h, stronger effect = higher value.
The mark [26] stands for this setting: Rieske KO mouse fibroblast survival, CellTiter-Glo 72 h.
[27] abbreviates: measured here: epithelial PC-3E GFP cell survival.
The mark [28] stands for this setting: measured here: mesenchymal TEM4-18 mCherry cell survival.

Sequence of NAD(+) hydrolase SARM1 (Homo sapiens) (Q6SZW1 whole entry, looked up, the tested form may be a part): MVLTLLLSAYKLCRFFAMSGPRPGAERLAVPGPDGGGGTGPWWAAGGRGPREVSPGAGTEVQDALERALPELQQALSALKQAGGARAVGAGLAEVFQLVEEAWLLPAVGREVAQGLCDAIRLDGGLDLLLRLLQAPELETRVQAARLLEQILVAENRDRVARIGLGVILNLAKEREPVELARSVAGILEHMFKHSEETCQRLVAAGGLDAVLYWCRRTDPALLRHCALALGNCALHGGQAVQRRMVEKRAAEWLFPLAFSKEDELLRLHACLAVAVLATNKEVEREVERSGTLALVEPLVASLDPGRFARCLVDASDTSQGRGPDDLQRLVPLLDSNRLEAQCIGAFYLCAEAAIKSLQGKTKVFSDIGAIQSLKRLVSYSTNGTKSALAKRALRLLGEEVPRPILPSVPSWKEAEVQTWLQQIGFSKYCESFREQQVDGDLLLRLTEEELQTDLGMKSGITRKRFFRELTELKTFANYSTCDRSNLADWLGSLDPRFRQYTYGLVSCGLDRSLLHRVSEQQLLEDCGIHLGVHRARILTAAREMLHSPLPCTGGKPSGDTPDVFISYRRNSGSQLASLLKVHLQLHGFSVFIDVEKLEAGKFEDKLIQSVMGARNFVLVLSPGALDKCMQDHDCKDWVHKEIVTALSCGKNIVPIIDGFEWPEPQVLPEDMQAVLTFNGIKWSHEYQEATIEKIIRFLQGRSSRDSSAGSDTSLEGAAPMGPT
Sequence of 6-phosphogluconate dehydrogenase, decarboxylating (Homo sapiens) (P52209 whole entry, looked up): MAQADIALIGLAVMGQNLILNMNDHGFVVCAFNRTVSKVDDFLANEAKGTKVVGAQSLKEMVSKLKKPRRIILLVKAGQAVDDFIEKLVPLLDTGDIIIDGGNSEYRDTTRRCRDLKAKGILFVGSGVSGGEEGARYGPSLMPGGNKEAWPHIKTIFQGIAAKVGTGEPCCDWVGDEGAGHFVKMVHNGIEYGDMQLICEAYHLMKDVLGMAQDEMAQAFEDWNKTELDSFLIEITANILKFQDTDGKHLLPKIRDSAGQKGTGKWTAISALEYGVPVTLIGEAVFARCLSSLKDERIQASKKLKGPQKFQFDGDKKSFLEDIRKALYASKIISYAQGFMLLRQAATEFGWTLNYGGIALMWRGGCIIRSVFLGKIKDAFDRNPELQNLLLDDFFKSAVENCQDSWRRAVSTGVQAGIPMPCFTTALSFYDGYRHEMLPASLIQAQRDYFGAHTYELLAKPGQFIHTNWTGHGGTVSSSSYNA
Sequence of Mitogen-activated protein kinase 7 (Homo sapiens) (Q13164 whole entry, looked up, the tested form may be a part): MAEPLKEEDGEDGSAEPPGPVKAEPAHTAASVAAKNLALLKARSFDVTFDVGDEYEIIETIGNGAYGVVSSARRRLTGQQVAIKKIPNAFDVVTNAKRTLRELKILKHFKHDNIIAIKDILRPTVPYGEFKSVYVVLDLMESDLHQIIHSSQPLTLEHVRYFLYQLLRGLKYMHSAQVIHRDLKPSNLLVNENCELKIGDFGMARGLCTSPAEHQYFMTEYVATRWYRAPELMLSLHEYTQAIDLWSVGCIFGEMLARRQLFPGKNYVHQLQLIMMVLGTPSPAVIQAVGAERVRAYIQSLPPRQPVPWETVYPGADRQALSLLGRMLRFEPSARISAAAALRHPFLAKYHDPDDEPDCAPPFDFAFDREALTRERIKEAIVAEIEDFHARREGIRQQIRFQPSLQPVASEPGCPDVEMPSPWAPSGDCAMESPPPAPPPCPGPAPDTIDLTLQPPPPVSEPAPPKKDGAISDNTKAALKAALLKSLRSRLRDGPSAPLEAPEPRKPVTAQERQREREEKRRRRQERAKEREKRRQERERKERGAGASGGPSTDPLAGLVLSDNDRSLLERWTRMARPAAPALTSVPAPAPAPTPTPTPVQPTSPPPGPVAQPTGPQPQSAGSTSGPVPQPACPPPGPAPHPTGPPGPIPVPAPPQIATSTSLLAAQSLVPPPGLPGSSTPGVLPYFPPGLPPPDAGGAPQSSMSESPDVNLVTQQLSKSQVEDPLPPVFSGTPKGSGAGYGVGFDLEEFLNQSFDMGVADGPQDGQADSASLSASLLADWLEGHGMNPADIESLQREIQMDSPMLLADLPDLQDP

Broadly, the inhibition is the drop in the measured response relative to a control, in per cent. Consider `C[C@]12C=CC(=O)C=C1CC[C@@H]1[C@@H]2[C@@H](O)C[C@@]2(C)[C@H]1CC[C@]2(O)C(=O)CO`, for which the fluorescence ratio in [1] was 1.02 (inactive); in [4] it was 0.96 (inactive). The inhibition in [2] is -1.36% (inactive); in assay [3], 0.29% (inactive); in assay [13] it was -5.44% (inactive). Moreover, the nuclear beta-catenin stimulation in [5] (at 10 µM) is -2.6% (inactive); in [5] (stimulation, at 2 µM) it was -0.7%. Also, the insulin secretion stimulation in [6] was 1.6% (inactive). In addition, in assay [7], the viability decrease is -2.7% (inactive). For the same compound, the tube area decrease in assay [8] was 11.2% (inactive). For the same compound, in [9], the GLP1 secretion stimulation is -0.5% (inactive). Further, the inhibition of viability in [10] is -3.5% (inactive). The viability decrease (inhibition) was -1.5% (inactive) in assay [11] and -18.8% (inactive) in assay [12]. Also, the fold change is 0.93 (inactive) and 0.783 (inactive) and 0.847 (inactive) in assay [14] (setting [21]); 1.73 and 1.43 and 1.29 in assay [14] (setting [22]). Also, the cell count in assay [14] (setting [23]) is 7530 and 6090 and 6580; in assay [14] (setting [24]), 8090 and 7780 and 7760. The z-score in assay [15] (setting [25]) is 0.367 (inactive) and 0.381 (inactive); in assay [15] (setting [26]), -0.0179 and 1.19. Further, the remaining NAD in [16] was 10 nM (inactive). For the same compound, the luciferase signal in [17] is 84 AU (inactive). Moreover, the log fold change Tl+ flux in [18] is 0.0238 (inactive).

As usually defined, the viability is a read-out of living cells in per cent, often relative to untreated cells. As for `CN(C)CCN(Cc1ccccc1)c1ccccn1`, the parasite load remaining in assay [19] is 50.9% (inactive) and 109% (inactive). Further, in [19], the viability was 82.5% and 67.3%. Further, the fluorescence ratio is 1.01 (inactive) in [1] and 0.93 (inactive) in assay [4]. Moreover, the inhibition in assay [2] was 0.4% (inactive); in [3], -0.87% (inactive); in assay [13] it was 4.76% (inactive). In addition, the nuclear beta-catenin stimulation is 1.1% (inactive) in assay [5] (at 10 µM) and 0.8% in [5] (stimulation, at 2 µM). The insulin secretion stimulation in assay [6] is 13% (inactive). Further, in assay [7], the viability decrease is -23.2% (inactive). Further, in assay [8], the tube area decrease is 5.3% (inactive). In [9], the GLP1 secretion stimulation was 4.8% (inactive). Moreover, the inhibition of viability in [10] is 13.3% (inactive). Moreover, the viability decrease (inhibition) was -2.1% (inactive) in [11] and -41.1% (inactive) in assay [12]. In addition, the red/green cell ratio (normalised) in assay [20] was 0.96 (inactive). For the same compound, the normalised cell number was 1.02 in [20] (setting [27]) and 0.99 in assay [20] (setting [28]). Further, the fold change is 1.02 (inactive) and 1.23 (inactive) and 0.865 (inactive) in [14] (setting [21]); 1.94 and 0.367 and 2.89 in assay [14] (setting [22]). Besides, the cell count in assay [14] (setting [23]) is 10300 and 8350 and 10800; in assay [14] (setting [24]) it was 10100 and 6800 and 12500. The z-score in assay [15] (setting [25]) is -0.152 (inactive) and -0.218 (inactive); in [15] (setting [26]), -0.132 and 0.37. For the same compound, the remaining NAD in assay [16] is 10 nM (inactive). Further, the luciferase signal in assay [17] is 32 AU (inactive). Further, the log fold change Tl+ flux in assay [18] was -0.114 (active).

Turning to `C[C@@H]1CC(=O)NN=C1c1ccc(NN=C(C#N)C#N)cc1`, the nuclear beta-catenin stimulation in assay [5] (at 10 µM) was 7.5% (inactive) and 2.8% (inactive); in assay [5] (stimulation, at 2 µM), 0% and -0.4%. Besides, in assay [6], the insulin secretion stimulation was -2.9% (inactive) and -1.5% (inactive). In addition, the viability decrease in [7] was -8.85% (inactive) and 2.3% (inactive). For the same compound, in assay [8], the tube area decrease was 41.6% (active) and 22.4% (inactive). In addition, in [9], the GLP1 secretion stimulation was 1.1% (inactive) and -7% (inactive). In addition, the inhibition of viability in assay [10] is -20.6% (inactive) and 6.9% (inactive). Moreover, the viability decrease (inhibition) in assay [11] is 30.7% (inactive) and -5.7% (inactive); in assay [12], 12.6% (inactive) and 21.9% (inactive). Also, the red/green cell ratio (normalised) in [20] is 1.17 (inactive). The normalised cell number in assay [20] (setting [27]) came out at 1.03; in [20] (setting [28]) it was 1.21. Also, the fold change is 0.967 (inactive) in [14] (setting [21]) and 0.752 in [14] (setting [22]). In addition, the cell count in assay [14] (setting [23]) amounted to 8720; in assay [14] (setting [24]), 9020. Besides, the remaining NAD in [16] is 10 nM (inactive).
